The list is not random: actives were taken first. Their share in the collection is about 4.5%.
Gli-Sufu block – Gli-Sufu pathway antagonism; inhibition, % at 5 µM; 340,000 tested, 0.74% active; Sufu-KO-LIGHT fibroblasts, Gli luciferase reporter luminescence;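 active means inhibition above about 55%, limit read from the data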;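 further: 0% = DMSO-treated cells and 100% = wells with medium but no cells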
Beta apoptosis – beta cell apoptosis inhibition; INS-1E cytokine-induced death, ATP luminescence, 48 h; percent of positive-control rescue, neutral wells zero; protection from apoptosis, % (test concentration not listed); 300,000 tested, 0.8% active; AID 435005;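 active means Every replicate reaches about 75%, or at least half do and their mean reaches it too, limit read from the data; inconclusive means At least half of replicates reach the limit but their mean does not; inactive means Under half of replicates reach the limit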;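 further: 0% = cytokine-treated negative control wells and 100% = positive control rescue; higher means more ATP so stronger rescue from cytokine killing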
Mdm2-MdmX inh – human Mdm2/MdmX binding inhibition. O15151+Q00987. SaOS-2 split-luciferase Mdm2/MdmX complementation, luminescence. inhibition, % at 8 µM. 330,000 tested, 3% active. AID 485346;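 active means inhibition of at least 50% at 8 µM in the primary screen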
Target sequence (O15151 whole entry, looked up): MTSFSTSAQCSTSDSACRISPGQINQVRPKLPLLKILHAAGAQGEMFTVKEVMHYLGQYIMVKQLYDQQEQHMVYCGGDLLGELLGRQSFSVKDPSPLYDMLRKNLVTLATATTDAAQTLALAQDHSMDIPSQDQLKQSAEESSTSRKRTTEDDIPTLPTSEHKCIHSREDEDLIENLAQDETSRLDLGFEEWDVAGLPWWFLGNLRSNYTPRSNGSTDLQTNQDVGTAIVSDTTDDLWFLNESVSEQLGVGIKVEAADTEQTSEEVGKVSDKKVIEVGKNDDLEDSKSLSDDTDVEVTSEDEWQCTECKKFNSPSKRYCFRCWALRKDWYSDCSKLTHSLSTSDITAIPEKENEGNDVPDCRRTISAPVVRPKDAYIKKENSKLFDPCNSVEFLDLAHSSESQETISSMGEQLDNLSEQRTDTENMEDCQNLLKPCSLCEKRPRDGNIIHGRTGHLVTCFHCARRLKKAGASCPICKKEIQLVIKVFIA
Target sequence (Q00987 whole entry, looked up): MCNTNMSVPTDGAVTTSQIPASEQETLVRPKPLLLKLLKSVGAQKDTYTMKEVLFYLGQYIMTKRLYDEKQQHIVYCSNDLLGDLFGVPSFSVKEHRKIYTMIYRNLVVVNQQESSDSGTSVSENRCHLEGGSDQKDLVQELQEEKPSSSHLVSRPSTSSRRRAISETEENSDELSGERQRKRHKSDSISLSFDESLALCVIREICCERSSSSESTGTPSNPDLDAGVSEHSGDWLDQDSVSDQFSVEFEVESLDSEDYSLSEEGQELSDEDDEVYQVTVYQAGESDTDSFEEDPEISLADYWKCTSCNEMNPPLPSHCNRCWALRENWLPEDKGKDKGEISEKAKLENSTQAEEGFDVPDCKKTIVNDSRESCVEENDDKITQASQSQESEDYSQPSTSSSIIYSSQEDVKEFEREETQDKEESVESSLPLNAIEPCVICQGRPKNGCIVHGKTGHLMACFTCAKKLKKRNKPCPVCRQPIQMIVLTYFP
CSC inhib – cancer stem cell inhibition. cancer stem cell-like cells viability, luminescence. inhibition, % at 7.5 µM. 300,000 tested, 1.1% active; in the data active means inhibition above about 75%; inconclusive means no clear call, values can overlap the other calls; tested in HMLE shEcad cells
Jurkat NFkB inh – inhibitors of the PMA/ionomycin-induced NF-kB reporter in Jurkat cells; PMA/ionomycin-induced NF-kB luciferase reporter, luminescence; inhibition, % at 4 µM; 330,000 tested, 0.53% active; in the data active means inhibition above about 50%
697 NFkB inh – lowers PMA/ionomycin-induced NF-kB signal in 697 B cells. AID 435022. 330,000 tested, 0.33% active. inhibition, % at 4 µM. 697 B-cell NF-kB luciferase reporter, 16 h; in the data active means inhibition above about 35%
Mdm2-MdmX conf – confirmation of human Mdm2/MdmX interaction inhibitors | Mdm2-MdmX binding, luminescent assay | shares compounds with Mdm2-MdmX inh | inhibition, % at 8 µM | 10,000 tested, 55% active; in the data active means inhibition above about 40%
Full FLuc ctr – full-length luciferase inhibition in Mdm2/MdmX counter-screen; shares compounds with Mdm2-MdmX inh; SaOS-2 full-length luciferase counterscreen, luminescence; inhibition, % at 8 µM; 6,200 tested, 77% active;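 active means mean inhibition at 8 µM reaching about 37%, which flags the compound as non-specific, limit read from the data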;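 further: p53-null SaOS-2 cells with luciferase driven by a doxycycline-inducible promoter; compound on cells about two nights before reading with doxycycline added after day one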
* = called active by the depositor; ? = inconclusive; nt = no result shown.

SMILES | Gli-Sufu block | Beta apoptosis | Mdm2-MdmX inh | CSC inhib | Jurkat NFkB inh | 697 NFkB inh | Mdm2-MdmX conf | Full FLuc ctr
Nc1nonc1C(=O)NCCNCc1ccccc1OCc1ccccc1F | 18.5 | 3.1 | 56.3* | nt | 7.4 | -33.8 | 10.9 | nt
Cc1ccc2nc(NC(=O)C3CCN(S(=O)(=O)c4cc([N+](=O)[O-])ccc4Cl)CC3)sc2c1 | -7.2 | 4.1 | 66.7* | 12.9 | 2.8 | -46.2 | 67.2* | 47.0*
CCOc1ccc(NC(=O)Nc2ccon2)cc1 | -46.5 | 0.7 | 13.5 | 12.4 | 7.7 | -27.4 | nt | nt
Cc1ccc(C(=O)OCC(=O)NCCN2C(=O)CSC2=O)cc1[N+](=O)[O-] | -0.9 | 2.2 | -16.9 | -6.8 | 19.3 | -4.4 | nt | nt
O=C(NCc1ccccc1)C1CCCC1 | nt | -6.6 | 3.0 | -1.9 | -10.1 | -19.1 | nt | nt
Cc1ccc(Sc2nc(-c3ccccc3)nnc2C(F)(F)F)cc1 | 1.1 | -8.0 | 54.0* | nt | 5.5 | 16.0 | 3.6 | nt
Cc1cc(C)cc(S(=O)(=O)c2cn(C)c3cc(N4CCN(C)CC4)c(F)cc3c2=O)c1 | 3.9 | -4.8 | 96.4* | 1.2 | -10.1 | 11.7 | 11.8 | nt
Nc1nonc1-c1nc2ccccc2n1Cc1ccc(F)cc1Cl | 5.2 | -30.4 | 62.1* | 5.4 | 19.8 | 2.9 | 49.5* | 82.7*
Brc1ccc2c(c1)C(c1ccc(N3CCOCC3)cc1)=NNC(c1cccs1)=N2 | 15.9 | 0.6 | 59.4* | -5.3 | 26.5 | 5.2 | -4.5 | nt
O=C(COc1ccc(Cl)cc1)NCCNc1ccc([N+](=O)[O-])cc1 | 3.5 | -4.2 | -8.9 | -1.7 | 27.3 | 1.9 | nt | nt
COc1ccc(/C=C2\SC(=S)N(Cc3cccnc3)C2=O)cc1C | 8.9 | -2.8 | 59.2* | 79.9* | -15.5 | -25.0 | 31.6 | nt
COC(=O)C(CC(=O)c1ccc(Br)cc1)n1ccnc1 (stereo not given) | nt | nt | 98.5* | nt | 7.6 | -1.4 | 14.9 | nt
CC(=O)c1cccc(NC(=O)C(=O)c2cn(CC(=O)N3CCCCC3)c3ccccc23)c1 | -14.2 | 1.5 | 0.8 | -0.9 | -1.4 | -6.1 | nt | nt
O=C(CCN1C(=O)/C(=C/c2ccccc2Cl)SC1=S)NCCc1ccc(O)cc1 | -1.0 | -14.2 | 78.4* | 45.8 | 9.4 | 5.6 | 39.2 | 47.8*
NC(=O)[C@@H]1CC2(CC(c3cccc(NC(=O)CC(c4ccccc4)c4ccccc4)c3)=NO2)CN1C(=O)COc1ccc(Cl)cc1 (stereo not given in full) | 9.3 | 0.1 | 73.3* | 12.2 | 22.7 | 0.7 | 42.3* | 80.2*
COc1ccc(-n2c(-c3ccc(Br)cc3)n[nH]c2=S)cc1 | -13.7 | 0.1 | 27.3 | 2.5 | -8.7 | 7.6 | nt | nt
Cc1ccc(S(=O)(=O)NCC(=O)NCc2ccncc2)cc1 | -11.7 | -3.5 | -5.1 | -8.4 | 0.0 | -0.4 | nt | nt
CCN1CCCC1CNC(=O)c1ccc2c(c1)NC(=O)/C(=C\c1ccc(C)cc1)S2 (stereo not given) | 19.4 | 0.2 | 97.2* | 33.8 | 2.3 | -2.9 | 33.6 | 68.8*
O=C(Nc1ccc(Cl)cc1)Nc1nnc(CSCc2ccccc2Cl)s1 | -7.2 | 36.4 | 60.7* | 36.8 | -1.7 | -5.7 | 15.4 | nt
O=C1C=C(O)c2[nH]c(=O)ccc2C1=O | -1.5 | nt | nt | nt | nt | nt | nt | nt
c1ccc2c(NCCc3c[nH]c4ccccc34)c3ccccc3nc2c1 | 15.4 | nt | 100.3* | 87.4* | -10.5 | -30.0 | 60.4* | 54.9*
CC[C@@H](C(=O)[C@@H](C)[C@@H](O)[C@H](C)CCc1ccc(C)c(O)c1C(=O)O)[C@H]1O[C@](CC)([C@H]2CC[C@](O)(CC)[C@H](C)O2)C[C@@H]1C | 81.9* | 97.1* | 100.4* | 117.3* | 22.2 | -103.1 | 70.9* | 35.2
CCC(=O)Nc1cccc(-c2ccc(N3CCN(C)CC3)nn2)c1 | -39.2 | -6.6 | -34.1 | 21.1 | -110.2 | -57.9 | nt | nt
CC(C)(C)OC(=O)N1C[C@H](O)C[C@H]1C(=O)OCC(=O)c1ccc([N+](=O)[O-])cc1 | -1.1 | 5.8 | 4.5 | -17.0 | -4.7 | -4.3 | nt | nt
CCCCN1C(=O)C(C(=O)OCc2ccccc2)CC2=C1CCCC2=O (stereo not given) | 6.3 | nt | nt | nt | nt | nt | nt | nt
SMILES | Gli-Sufu block | Beta apoptosis | Mdm2-MdmX inh | CSC inhib | Jurkat NFkB inh | 697 NFkB inh | Mdm2-MdmX conf | Full FLuc ctr
COc1ccccc1/C=N/NC(=O)c1ccc(NC(=O)c2cccc([N+](=O)[O-])c2)cc1 | nt | 0.3 | -5.9 | 0.7 | -15.2 | 11.0 | nt | nt
Cc1cnn(-c2cc(N/N=C/c3ccccc3Cl)ncn2)c1 | -22.3 | -0.7 | 63.2* | 15.7 | 9.9 | 18.7 | -2.2 | nt
CS(=O)(=O)Nc1ccccc1C(=O)Nc1cc(Cl)cc(Cl)c1 | 45.5 | 63.9 | 60.4* | 58.9 | 5.2 | 0.8 | 92.2* | 28.3
Cn1ncc2c(Nc3ccc(Br)cc3)nc(Nc3ccc(Br)cc3)nc21 | 24.3 | 33.0 | 60.2* | 103.3* | 15.9 | -0.4 | 26.3 | nt
CCC(C)NC(=S)Nc1ccc2nc(N3CCOCC3)cc(C)c2c1 (stereo not given) | 6.9 | 6.1 | 2.5 | 30.1 | -41.2 | -47.1 | nt | nt
COc1cc(CNCCc2ccccc2)cc(Cl)c1OCc1ccccc1 | 11.8 | 14.5 | 77.9* | ? | 4.1 | 8.5 | 37.9 | nt
CCCCN(Cc1ccco1)C(=O)C1CCCN(c2ncnc3c2nc2n3CCCCC2)C1 (stereo not given) | 23.8 | 6.8 | 33.3 | -3.1 | 3.2 | -16.0 | nt | nt
Cc1nc([N+](=O)[O-])c(Sc2nc3ccccc3n2C)n1Cc1ccccc1 | 6.5 | -6.9 | 51.3* | 11.6 | -3.6 | -11.2 | 27.4 | nt
Cc1ccccc1C(=O)O/N=C(\N)c1cccc([N+](=O)[O-])c1 | -3.1 | -2.4 | 26.4 | 0.2 | -92.8 | -78.1 | nt | nt
COc1cc(/C=c2\sc3n(c2=O)CCCN=3)ccc1O | -17.7 | -1.4 | -43.2 | 7.5 | -15.5 | 1.3 | nt | nt
COc1ccc(-c2cc(-c3ccc(F)cc3)nc(N3CCN(C)CC3)n2)cc1 | 13.9 | nt | 78.7* | 16.6 | 3.7 | 7.1 | 13.8 | nt
Cc1cccc(C(=O)N[C@H](C(=O)Nc2nnc(C3CC3)s2)C(C)C)c1 | -0.8 | -4.7 | -4.6 | -15.7 | 7.5 | -9.2 | nt | nt
NC(=O)CC(NC(=O)Cc1ccc(Br)cc1)c1ccc(N2CCC(Cc3ccccc3)CC2)c([N+](=O)[O-])c1 (stereo not given) | 3.4 | 70.1 | 71.1* | ? | 18.8 | 6.1 | 54.6* | 48.2*
CCN(CC)S(=O)(=O)c1ccc2c(c1)C(=NO)c1cc(S(=O)(=O)N(CC)CC)ccc1-2 | 11.7 | 21.8 | 83.2* | 85.4* | 12.3 | -21.7 | 67.8* | 23.7
O=C(NC1CCN(Cc2ccccc2)CC1)C1CCN(S(=O)(=O)c2cccc([N+](=O)[O-])c2)CC1 | -4.1 | -1.1 | 9.6 | -3.6 | 11.5 | -7.0 | nt | nt
CC(C)(C)c1cc(NCc2ccccn2)n2ncc(-c3ccc(Cl)cc3)c2n1 | -7.5 | 6.9 | 45.2 | 55.9 | 1.2 | -3.9 | nt | nt
O=C1C(Cc2ccccc2)NC(=S)N1Cc1ccccc1 (stereo not given) | 1.5 | -3.7 | 4.4 | 1.8 | 0.2 | -4.9 | nt | nt
